Source: PubChem BioAssay (Tox21)
Activity calls are given as the source filed them. Calls follow the shape of the dose curve; as a rule, active = well fitted curve in the direction sought with a large enough effect in the repeat runs; inconclusive = weak or mixed curves; inactive = flat fitted curve, though single readings scatter.

Test: qHTS assay to test for compound auto fluorescence at 535 nm (green) in HEK293 cells (AID 720680)
Conditions: green autofluorescence 485/535 nm; series mostly up to 91.3 µM; fluorescence, % of fluorescein: at the top concentration
% is scaled to controls: 0 for no effect and ±100 for the full control effect.

SMILES | fluorescence, % of fluorescein
O=C1C(=O)c2ccccc2C(O)=C1C1CCC(c2ccc(Cl)cc2)CC1 (stereo not drawn) | -0.014% [at 18.6 µM] (inactive)
CN1CC(=O)N2[C@H](c3ccc4c(c3)OCO4)c3[nH]c4ccccc4c3C[C@@H]2C1=O | 0.0817% [at 46 µM] (inactive)
O=C1c2ccccc2C(=O)C1c1nc2ccccc2c(Br)c1O | 0.065% (inactive)
CCOC(=O)C1=C(C)NC(C)=C(C(=O)OC)C1c1cccc(Cl)c1Cl (stereo not drawn) | 0.196% [at 46 µM] (inactive)
O=[N+]([O-])c1ccc(O/N=C/c2cc(Br)c(O)c(Br)c2)c([N+](=O)[O-])c1 | -0.192% (inactive)
C/C=C/C=C/C=O | 0.19% (inactive)
O=c1cc(-c2ccccc2)oc2ccc3ccccc3c12 | -0.0012% (inactive)
Nc1nc2ccc([N+](=O)[O-])cc2s1 | -0.139% (inactive)
CCC(C)COC(C)=O (stereo not drawn) | -0.145% (inactive)
CCOC(=O)OC(C)OC(=O)[C@@H]1N2C(=O)[C@@H](NC(=O)[C@H](N)c3ccccc3)[C@H]2SC1(C)C (stereo partly drawn) | 0.0714% [at 18.6 µM] (inactive)
Brc1cc(Br)c(Oc2cc(Br)c(Br)cc2Br)cc1Br | -0.184% [at 46 µM] (inactive)
C[C@@H]1CN(CCCn2c3ccccc3c3ccccc32)C[C@H](C)N1 | 0.0497% [at 46 µM] (inactive)
O=C1Cc2ccccc2N1c1c(Cl)cccc1Cl | -0.0038% (inactive)
Cc1cc(O)ccc1O | -0.0083% (inactive)
CC1(C)[C@H](C(=O)O)N2C(=O)C[C@H]2S1(=O)=O | -0.101% [at 46 µM] (inactive)
Cc1cc(=O)c2c(O)c3c(O)cc(=O)c4c3c3c(cc(O)c1c23)C(C)(C)C=4O | 4.72% [at 46 µM] (inactive)
CCCCC(CC)COP(=O)(O)O (stereo not drawn) | -0.012% [at 95.7 µM] (inactive)

SMILES | fluorescence, % of fluorescein
c1ccc2sc(SN(C3CCCCC3)C3CCCCC3)nc2c1 | 0.0527% [at 95.7 µM] (inactive)
C[C@H]1c2cccc(O)c2C(O)=C2C(=O)[C@]3(O)C(O)=C(C(N)=O)C(=O)[C@@H](N(C)C)[C@@H]3[C@@H](O)[C@@H]21 | -0.0876% [at 46 µM] (inactive)
O=C(CCCN1CC=C(n2c(=O)[nH]c3ccccc32)CC1)c1ccc(F)cc1 | -0.0007% [at 46 µM] (inactive)
C=CCc1ccccc1OCC(O)CNC(C)C (stereo not drawn) | 0.107% [at 46 µM] (inactive)
CN(C)CCC=C1c2ccccc2C=Cc2ccccc21 | -0.0788% [at 46 µM] (inactive)
N#CCc1ccc(Cl)cc1Cl | 0.0316% (inactive)
O=C(/C=C/c1ccccc1)OCCc1ccccc1 | 0.0316% (inactive)
CC(C)(c1ccccc1)c1ccccc1 | 0.0158% (inactive)
CCOc1ccc(Cc2nccc3cc(OCC)c(OCC)cc23)cc1OCC | -0.066% [at 18.6 µM] (inactive)
CCCCCCCCC(CCCCCC)C(=O)O (stereo not drawn) | 0.0093% (inactive)
Oc1c(I)cc(I)c2cccnc12 | 0.0667% [at 46 µM] (inactive)
CC(=O)NC1(c2cccc(F)c2)CCN(CC[C@@]2(c3ccc(Cl)c(Cl)c3)CN(c3ccccc3)C(=O)CO2)CC1 | 0.0392% (inactive)
CN1C(=O)c2ccccc2C1=O | -0.276% (inactive)
CC(=O)Oc1ccc([N+](=O)[O-])cc1CCl | -0.111% (inactive)
C=C(C)C(=O)OCCOCCOC(=O)C(=C)C | 0.021% (inactive)
CC1(C)O[C@@H]2C[C@H]3[C@@H]4C[C@H](F)C5=CC(=O)C=C[C@]5(C)[C@H]4[C@@H](O)C[C@]3(C)[C@]2(C(=O)CO)O1 | -0.126% [at 18.6 µM] (inactive)
